Results as given in paper PMC5540273 (PLoS ONE, 2017).

What was measured:
Settings in all cases: concentration: 1 μM, replicates: in singlicate; n = 1
FYN = system: FYN
GAK = system: GAK
GCN2(Kin.Dom.2,S808G) = system: T1, GCN2(Kin.Dom.2,S808G)
T1 construct: gene EIF2AK4

GRK1 = system: GRK1
GRK2 = system: T2, GRK2
T2 construct: gene ADRBK1

GRK3 = system: T3, GRK3
T3 construct: gene ADRBK2

GRK4 = system: GRK4
GRK7 = system: GRK7
GSK3A = system: GSK3A
GSK3B = system: GSK3B
HASPIN = system: T4, HASPIN
T4 construct: gene GSG2

HCK = system: HCK
HIPK1 = system: HIPK1
HIPK2 = system: HIPK2
HIPK3 = system: HIPK3
HIPK4 = system: HIPK4
HPK1 = system: HPK1
HUNK = system: HUNK
ICK = system: ICK
IGF1R = system: IGF1R
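Note: KINOMEscan kinase panel screen.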

Structure (SMILES)	%Inh (FYN) [%]	%Inh (GAK) [%]	%Inh (GCN2(Kin.Dom.2,S808G)) [%]	%Inh (GRK1) [%]	%Inh (GRK2) [%]	%Inh (GRK3) [%]	%Inh (GRK4) [%]	%Inh (GRK7) [%]	%Inh (GSK3A) [%]	%Inh (GSK3B) [%]	%Inh (HASPIN) [%]	%Inh (HCK) [%]	%Inh (HIPK1) [%]	%Inh (HIPK2) [%]	%Inh (HIPK3) [%]	%Inh (HIPK4) [%]	%Inh (HPK1) [%]	%Inh (HUNK) [%]	%Inh (ICK) [%]	%Inh (IGF1R) [%]
Cc1ccc(F)c(C(=O)Nc2cccc(-c3nn4ccccc4c3-c3ccnc(Nc4cccc(F)c4)n3)c2)c1F [GSK361061]	58	52	11	0	0	0	25	0	12	21	1	94.4	0	0	14	57	21	11	0	41
Cl.NC(=O)c1cccc(Nc2nccc(Nc3ccc(Oc4c(Cl)cccc4Cl)c(Cl)c3)n2)c1 [GW659009]	66	59	0	0	0	39	4	0	0	0	0	77	0	11	2	4	0	0	0	0
CC(=O)N1CCN(c2ccc(Nc3nccc(-c4sc(C(C)C)nc4-c4cccc(NS(=O)(=O)c5cccc(Cl)c5)c4)n3)cn2)CC1 [GSK1660437]	73	90.9	100	0	12	0	30	0	12	10	0	83	40	5	35	82	36	0	0	0
FC(F)(F)c1ccc(/C=C/c2cncnc2Nc2ccc3[nH]c(Cc4ccccc4)nc3c2)cc1 [GW709199]	10	0	0	11	0	0	18	0	39	0	12	14	21	0	0	13	12	55	0	0
O=c1[nH]cc(-c2ccc(N3CCOCC3)cc2)c2sc(-c3cn[nH]c3)cc12 [GSK2276055]	31	34	0	14	9	0	0	0	97.7	77	79	0	97.3	97.5	99	47	26	11	31	0
CN(C)Cc1ccc(-c2ccc3c(Nc4ccc(Oc5ccccn5)cc4)ccnc3c2)o1 [GW567148]	71	82	0	0	0	0	0	10	0	6	26	93.8	0	0	1	0	0	0	0	0
Cn1cc(-c2ccc3c(c2)CCN3C(=O)Cc2cccc(F)c2)c2c(N)ncnc21 [GSK2603358]	0	16	33	0	0	36	0	0	4	12	0	13	0	0	8	0	57	13	0	23
Cc1ccc(C)c(NC(=O)NC2CCN(c3ccnc(Nc4ccc(F)cc4)n3)C2)c1 (stereo not drawn) [GSK1379720]	27	0	0	0	0	60	7	0	0	0	44	0	0	10	0	0	45	0	0	25
Cl.Cl.NCC(NC(=O)c1cc(-c2ccccc2)c(-c2ccnc3[nH]ccc23)s1)c1ccccc1 (stereo not drawn) [GSK1321561]	59	86	0	9	0	15	0	25	31	26	90.3	0	18	28	47	50	68	11	3	0
